High-throughput results: PubChem, National Center for Advancing Translational Sciences (NCATS)
An excerpt weighted towards active compounds, which were near 7.5% of everything screened.
ELG1 repair inh – inhibitors of ELG1-dependent DNA repair in HEK293T cells | HEK293T ELG1-luciferase reporter, luminescence, 16 h; DNA damage induced by 5-fluorouridine | actives 2.3% (n = 330,000) | Potency, µM (series often up to 46.1 µM), for inactives: at the highest dose activity change, negative = inhibition, usual class: inhibitors; further: potency means the concentration at half of the fitted maximal effect; nearly all actives have a fitted effect of over 55% in size
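DMSO vehicle served as the neutral condition. Each well held 2,000 cells given 5-fluorouridine plus compound; after 16 hr at 37 °C/5% CO2, ONE-Glo was added and luciferase measured 30 min later.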
B2AR arrestin – beta2AR (human) beta-arrestin recruitment activity; P07550; beta-arrestin recruitment to beta2AR, cell-based reporter; Potency, µM (titrated, usually from 46.1 µM), for inactives: at the top dose activation, most hits filed as activators; actives 0.02% (n = 330,000); AID 492947;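 further: potency means the concentration at half of the fitted maximal effect; 0% = DMSO controls and full agonism = EC100 isoproterenol or metaproterenol; nearly all actives have a fitted effect of over 65% in size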
Target sequence (P07550 whole entry, looked up): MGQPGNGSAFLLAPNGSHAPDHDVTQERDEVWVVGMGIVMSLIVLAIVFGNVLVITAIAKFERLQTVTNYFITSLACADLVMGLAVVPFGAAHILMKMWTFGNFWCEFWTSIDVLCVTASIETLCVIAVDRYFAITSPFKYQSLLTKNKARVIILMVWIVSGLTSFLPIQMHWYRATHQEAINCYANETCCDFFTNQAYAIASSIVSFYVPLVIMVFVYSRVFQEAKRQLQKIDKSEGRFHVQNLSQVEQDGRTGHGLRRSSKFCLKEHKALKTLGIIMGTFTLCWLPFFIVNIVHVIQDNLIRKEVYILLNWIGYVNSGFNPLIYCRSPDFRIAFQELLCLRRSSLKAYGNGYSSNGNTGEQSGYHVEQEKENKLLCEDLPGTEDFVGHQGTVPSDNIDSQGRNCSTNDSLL
TSHR antag – human thyrotropin receptor antagonism; AID 504810; activity change, negative = inhibition, % at 11.5 µM; actives 0.2% (n = 330,000); P16473; TSHR-expressing cells, TSH-stimulated cAMP HTRF, 2 h; hits give low values;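 active means activity change below a set negative limit, meaning inhibition stronger than a set level, cut at about -70% in these data; inconclusive means activity change between two set negative limits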
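Competitive HTRF cAMP read-out (cryptate anti-cAMP antibody, cAMP-d2; 30 min, room temperature) in freshly harvested TSHR cells. Compounds added before TSH at EC80 (4nM final), followed by 2 hours' incubation at 37 deg C.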
RORg inh – blocks mouse ROR gamma transcriptional activity. Drosophila S2 Gal4-RORgamma UAS-luciferase reporter, 20 h. Potency, µM (series often up to 53.6 µM), for the others: at the highest dose activity change, negative = inhibition, actives largely listed as inhibitors. actives 5.4% (n = 310,000); further: potency means the concentration at half of the fitted maximal effect; nearly all actives have a fitted effect of over 60% in size
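ROR gamma transcriptional activity was tracked as Gal4-UAS luciferase output in stably transfected Drosophila Schneider cells, with compound added 1 hr before 700 uM copper sulfate induction and a 20 hr ambient-temperature incubation.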
VP16 counter – Gal4-VP16 reporter inhibition counter-screen; Drosophila S2 Gal4-VP16 UAS-luciferase, luminescence, 20 h; Potency, µM (titrated, usually from 53.6 µM), for the others: at the top dose activity, negative = inhibition, usual class: inhibitors; actives 3.5% (n = 310,000); AID 2546;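 further: Gal4-VP16 expression switched on by copper sulfate through the metallothionein promoter; potency means the concentration at half of the fitted maximal effect; nearly all actives have a fitted effect of over 50% in size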
Active calls of the source: *; u = inconclusive; x = no result given; [ ] = dose if it differs, or a comment. Unless noted, the call rests on the fitted dose curve; in most records, active means well fitted curve in the direction sought with a large enough effect; inconclusive means small, poorly fitted or top-dose-only effect, or another doubt; inactive means no such curve, though single readings can be large; an effect the other way counts as inactive or inconclusive. Unless noted, on the % scale 0 is the no-effect control and ±100 the full control effect.

SMILES | ELG1 repair inh | B2AR arrestin | TSHR antag | RORg inh | VP16 counter
COc1ccc(C2C3C=CCC(c4cccc(-c5ccc(N(C)C)cc5)c4)C3C(=O)N2Cc2ccccc2)cc1Cl (centres undefined) | x | x | x | 26.6% | 3.9%
S=C(NCC1CCCO1)NC12CC3CC(CC(C3)C1)C2 (centres undefined) | -18.8% | -0.2% | -3.4 | 0.631µM* | 5.01µM*
CC/C(=N\NC(=S)Nc1cc(C)ccc1C)c1ccc(OC(F)F)cc1 | u | -0.6% | -8.6 | u | -99.7%
Cc1cc(O)c(-c2cc(O)c(C)cc2O)cc1O | -6.7% | -0.3% | -1.5 | 7.08µM* | u
CC(C)c1ccc(NC(=S)Nc2ccc3[nH]c(=O)[nH]c3c2)cc1 | 18.0% | -0.8% | -4.3 | u | u
CCc1ccc2nc(Nc3nc(COC)cc(=O)[nH]3)nc(C)c2c1 | -40.7% | -0.4% | 1.5 | -22.7% | -11.1%
S=c1[nH]nc(Cn2cnc3ccccc32)n1-c1ccccc1Cl | 12.8% | -0.7% | 10.6 | 17.9% | -6.3%
Cc1ccc(-n2c(C)cc(/C=N/NC(=O)c3ccncc3)c2C)cc1 | 2.1% | 0.0% | 24.4 | 7.94µM* | u
COc1ccc(Br)cc1/C(C)=N/NC1=NCCN1 | u | 0.0% | -6.8 | u | 12.6µM*
CC1CCCC(NC(=O)COC(=O)CCC2CCCC2)C1C (centres undefined) | 3.1% | -0.3% | 13.9 | -6.5% | 0.562µM*
CC(=O)Nc1cccc(/C(C)=N/NC(=S)NC(C)C)c1 | u | 0.3% | -5.6 | 7.94µM* | u
O=C(Nc1nccs1)c1ccc(F)c(S(=O)(=O)N2CCOCC2)c1 | -29.0% | 0.4% | -5.3 | -29.0% | -24.2%
CC[C@H](C)[C@H](NC(=O)[C@H](Cc1ccc(O)cc1)NC(=O)[C@H](Cc1cnc[nH]1)NC(=O)[C@H](CCCNC(=N)N)NC(=O)[C@H](CC(C)C)NC(=O)[C@H](C)NC(=O)[C@H](CO)NC(=O)[C@H](Cc1ccc(O)cc1)NC(=O)[C@H](Cc1ccc(O)cc1)NC(=O)[C@H](CCCNC(=N)N)NC(=O)[C@H](C)NC(=O)[C@H](CC(C)C)NC(=O)[C@H](CC(=O)O)NC(=O)[C@H](CCC(=O)O)NC(=O)[C@H](C)NC(=O)[C@@H]1CCCN1C(=O)[C@H](C)NC(=O)[C@H](CC(=O)O)NC(=O)[C@H](CCC(=O)O)NC(=O)CNC(=O)[C@@H]1CCCN1C(=O)[C@H](CC(N)=O)NC(=O)[C@H](CC(=O)O)NC(=O)[C@@H]1CCCN1C(=O)[C@H](CCCCN)NC(=O)[C@@H](N)CO)C(=O)N[C@@H](CC(N)=O)C(=O)N[C@@H](CC(C)C)C(=O)N[C@H](C(=O)N[C@H](C(=O)N[C@@H](CCCNC(=N)N)C(=O)N[C@@H](CCC(N)=O)C(=O)N[C@@H](CCCNC(=N)N)C(=O)N[C@@H](Cc1ccc(O)cc1)C(N)=O)[C@@H](C)O)[C@@H](C)CC | x | x | x | -1.0% | 0.5%
Cc1cc(C)nc(-n2nc(C)c(Oc3ccccc3O)c2C)n1 | u | 0.3% | 7.8 | 10µM* | u
COc1ccccc1C1(CC(=O)Nc2nccs2)CCOC(C(C)C)C1 (centres undefined) | u | 0.0% | -32.6 | 11.2µM* | -7.6%
Cc1cc(=O)[nH]c(N/N=C/C=C/c2ccccc2)n1 | 2.1% | 0.0% | 16.8 | 12.6µM* | -19.5%
CCCCNC(=S)NNC(=O)C1=NN(c2cc(C)ccc2C)C(=O)CC1 | -4.6% | 0.5% | -12.6 | u | -11.7%
CC1(C)CC(=O)C(N=Nc2cc(Cl)c(Cl)c(Cl)c2)=C(O)C1 | u | 0.2% | 0.4 | 25.5% | u
CN(c1ccccc1)S(=O)(=O)c1ccc(C(=O)Nc2nnc(C3=COCCO3)o2)cc1 | u | 0.2% | -2.3 | 1.12µM* | 4.47µM*
O=c1cnc2ccccc2n1Cc1ccc(Br)cc1 | 5.2% | -0.1% | -6.3 | u | 19.2%
CN(C)C(CNC(=O)CCc1nc2sc3c(c2c(=O)[nH]1)CCCC3)c1ccccc1 (centres undefined) | 10.2% | -0.2% | -5.5 | x | x
CCOc1ccc(S(=O)(=O)N2CCN(C(=O)c3cc4ccccc4o3)CC2)cc1 | u | 0.1% | x | x | x
O=C(Nc1ccc(CN2CCOCC2)cc1)c1ccc(-c2cccc(Cl)c2)o1 | u | -1.6% | 8.1 | 19.3% | -13.7%
CCOC(=O)CN1C(=O)C(C)(C)Oc2ccc(C(=O)Nc3ccccc3OC)cc21 | 18.4µM* | 0.1% | -8.2 | 2.5% | 6.6%
COc1ccc(C(=O)CCc2ccccc2)cc1 | u | 0.3% | -2.5 | 6.3% | -2.5%
Cc1cc(C)nc(N/N=C/C=C/c2ccccc2)n1 | u | -0.6% | -6.6 | 1.26µM* | 7.94µM*
S=C1CSc2ccccc2N1 | 12.7% | -1.0% | 11.3 | 3.55µM* | 7.94µM*
CN(C)CCN=Cc1c(O)n(Cc2ccccc2)c(=O)c2ccccc12 | -8.6% | 0.0% | 4.7 | 12.6µM* | u
